Data as given in PubChem BioAssay (EPA / NIEHS).
Activity calls are given as the source filed them. Rule for the calls: active = hit-call score of the fitted dose curve at least 0.9, where 1 is the maximum; inactive = score below 0.9.

system: TTR (gene 7276); assay: CCTE_GLTED_hTTR_0.125uM: CCTE's human Transthyretin (hTTR) Inhibition Assay, with 0.125uM TTR, Great Lakes Toxicology and Ecology Division (GLTED) Lab (AID 2284431)
Procedure: CCTE_GLTED_hTTR is a cell-free, single-readout assay designed to test the chemicals' ability to displace T4 from the human transthyretin (TTR) protein. TTR (at 0.125uM or 0.5uM) is incubated in presence of test chemical for 2 hours during which disrupting chemicals displace ANSA from the TTR protein. Results read fluorescence at 380 excitation and 475 emission.CCTE_GLTED_hTTR_0.125uM is the assay component measured from the CCTE_GLTED_hTTR assay. It is designed to make measurements of fluorescent polarization, using a form of binding reporter, as detected with Fluorescence signals by Fluorescence technology.Data from the assay component CCTE_GLTED_hTTR_0.125uM was analyzed at the assay endpoint CCTE_GLTED_hTTR_0.125uM in the positive analysis fitting direction relative to DMSO as the negative control and baseline of activity. Using a type of binding reporter, loss-of-signal activity can be used to understand a chemical's ability to displace T4 from transthyretin. To generalize the intended target to other relatable targets, this assay endpoint is annotated to the 'transporter' intended target family, where the subfamily is 'hormone carrier protein'.
Human transthyretin (TTR) assay, developed at Great Lakes Toxicology and Ecology Division (GLTED) within the EPA's Center for Computational Toxicology and Exposure (CCTE), is designed to test the chemicals' ability to displace T4 from the TTR protein. TTR (0.125uM) is incubated in presence of test chemical for 2 hours during which disrupting chemicals displace ANSA from the TTR protein. Results read fluorescence at 380 excitation and 475 emission.

| Compound | AC50 |
| --- | --- |
| CCCCCCCCCCOS(=O)(=O)O | 3.68 µM (active) |
| CCCCCCCC/C=C\CCCCCCCC(=O)O | 3.32 µM (active) |
| COC(=O)c1c(C)cc(O)c(C)c1O | 1.29 µM (active) |
| CN(C)c1ccc(N=Nc2ccccc2C(=O)O)cc1 | 8.96 µM (active) |
| CC1=NN(c2cc(S(=O)(=O)O)ccc2Cl)C(=O)C1N=Nc1ccccc1 (stereo unspecified) | 5.76 µM (active) |
| CCCCC/C=C\C/C=C\CCCCCCCC(=O)OC | 9.84 µM (active) |
| CCCCC(CC)CCC(CC(C)C)OS(=O)(=O)O (stereo unspecified) | 0.382 µM (active) |
| Oc1ccc(Cl)cc1Cc1cc(Cl)ccc1O | 0.129 µM (active) |
| CCCCCCCCCCCCCOP(=O)(O)O | 0.78 µM (active) |
| O=c1cc(-c2ccccc2)oc2ccccc12 | 10.8 µM (active) |
| O=S1(=O)OC(c2ccc(O)cc2)(c2ccc(O)cc2)c2ccccc21 | 3.34 µM (active) |
